Results: PubChem BioAssay (NCI)
The panel holds about 83,000 compounds, 20% with a hit somewhere; the sample as a whole holds those more often.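 Each cell line was grown in a 96-well plate and treated with one concentration of compound for 48 hours. Values below 10 were considered active.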 Activity calls are given as the source filed them.

What was measured:
Test in all cases: NCI-60 one-dose screen, 48 h (100 = growth as untreated, 0 = no growth, -100 = all killed)
Settings in all cases: 10 µM unless noted
[1] = tested on: HCT-15 colon
[2] = tested on: HT29 colon
[3] = tested on: SNB-75 CNS
[4] = tested on: SNB-19 CNS
[5] = tested on: PC-3 prostate
[6] = tested on: SK-MEL-5 melanoma
[7] = tested on: UACC-62 melanoma
[8] = tested on: LOX IMVI melanoma
[9] = tested on: SK-MEL-28 melanoma
[10] = tested on: SK-MEL-2 melanoma
[11] = tested on: EKVX NSCLC
[12] = tested on: SN12C renal
[13] = tested on: UO-31 renal
[14] = tested on: TK-10 renal
[15] = tested on: ACHN renal
[16] = tested on: CAKI-1 renal
[17] = tested on: A498 renal
[18] = tested on: CCRF-CEM leukemia
[19] = tested on: MOLT-4 leukemia
[20] = tested on: U251 CNS

| SMILES | growth [1] | growth [2] | growth [3] | growth [4] | growth [5] | growth [6] | growth [7] | growth [8] | growth [9] | growth [10] | growth [11] | growth [12] | growth [13] | growth [14] | growth [15] | growth [16] | growth [17] | growth [18] | growth [19] | growth [20] |
| --- | --- | --- | --- | --- | --- | --- | --- | --- | --- | --- | --- | --- | --- | --- | --- | --- | --- | --- | --- | --- |
| CC(C)(C)c1ccc(S(=O)(=O)Oc2ccc(-c3sc4cc(OS(=O)(=O)c5ccc(C(C)(C)C)cc5)ccc4c3C(=O)c3ccc(OCCN4CCCCC4)cc3)cc2)cc1 | 97.8% (inactive) | 90.8% (inactive) | 56.6% (inactive) | 97.6% (inactive) | 88.8% (inactive) | 99.6% (inactive) | 95% (inactive) | 99.9% (inactive) | 97.8% (inactive) | 89.9% (inactive) | 83.8% (inactive) | 98.9% (inactive) | 74.6% (inactive) | 90.4% (inactive) | 98.1% (inactive) | 95.7% (inactive) | 105% (inactive) | 93.4% (inactive) | 95.7% (inactive) |  |
| CN1CC(c2ccc(Br)cc2)C(C(=O)c2ccc(Br)cc2)C12C(=O)Nc1ccccc12 (configuration not stated) | 59.5% (inactive) | 36% (inactive) | 71.9% (inactive) | 85.1% (inactive) | 43.5% (inactive) | 94.2% (inactive) | 63.9% (inactive) | 79.8% (inactive) | 95.6% (inactive) | 82.9% (inactive) | 70.1% (inactive) | 70% (inactive) | 48.3% (inactive) | 92.1% (inactive) | 79.6% (inactive) | 46.9% (inactive) | 88.9% (inactive) | 80.2% (inactive) | 64.3% (inactive) |  |
| N=C(N)c1ccc(-c2ccc(-c3cc(Cl)cc(Cl)c3)s2)s1 | -84.8% (active) | -80.1% (active) | 3.24% (active) | -61.9% (active) | 35.6% (inactive) | 86.6% (inactive) | -74% (active) | -82.4% (active) | 33.7% (inactive) | 83.4% (inactive) | -12.2% (active) | -65.4% (active) | -40.2% (active) | -26.5% (active) | -54.2% (active) | 2.68% (active) | 73.6% (inactive) |  | -41.9% (active) |  |
| c1ccc(Nc2nc3c(s2)CCc2c[nH]cc2-3)nc1 | 102% (inactive) | 100% (inactive) | 88.7% (inactive) | 100% (inactive) | 70.4% (inactive) | 83.5% (inactive) | 92.1% (inactive) | 82.7% (inactive) | 110% (inactive) | 99.2% (inactive) | 75.3% (inactive) | 106% (inactive) | 59.4% (inactive) | 159% (inactive) | 92.3% (inactive) | 97.3% (inactive) | 81% (inactive) | 9.72% (active) | 64.7% (inactive) |  |
| COc1cc(/C=C/C(=O)c2cccc(-n3cc(-c4ccc(Cl)cc4)[nH]c3=O)c2)ccc1O | 37.8% (inactive) | 27% (inactive) | 50.3% (inactive) | 94.9% (inactive) | 34.2% (inactive) | 68.1% (inactive) |  | 13.1% (inactive) | 58.6% (inactive) | 58.5% (inactive) | 68.7% (inactive) | 46.4% (inactive) | 31.2% (inactive) | 104% (inactive) | 60.4% (inactive) | 37.2% (inactive) | 106% (inactive) | 19.5% (inactive) | 24.2% (inactive) |  |
| Clc1ccc(Nc2nnc(CNc3ccccc3)c3ccccc23)cc1 | 13.4% (inactive) | 0.551% (active) | 19.6% (inactive) | 25.9% (inactive) | 7.15% (active) | -69.1% (active) | 8.47% (active) | 12.1% (inactive) | 14.9% (inactive) | 8.63% (active) | 16.9% (inactive) | 28.9% (inactive) |  | -0.692% (active) | 7.07% (active) | 28.2% (inactive) | 24.7% (inactive) | 12.4% (inactive) | -9.21% (active) |  |
| Cc1nc2sc(C(=O)Nc3cccc4ccccc34)c(N)c2cc1C(=O)c1ccccc1 | 14% (inactive) | 14.7% (inactive) | 11.9% (inactive) | 26.9% (inactive) | 21.3% (inactive) | 25% (inactive) | 33.4% (inactive) | 41.8% (inactive) | 59.8% (inactive) | 46.6% (inactive) | 46% (inactive) | 36.6% (inactive) | 43.5% (inactive) | 66.1% (inactive) | 41.6% (inactive) | 36.5% (inactive) | -10.9% (active) | 12% (inactive) | 21.4% (inactive) |  |
| Cc1ccc(S(=O)(=O)N2CCCN(c3nc(-c4ccccc4)nc4nc(-c5ccccc5)oc34)CC2)cc1 | 114% (inactive) | 120% (inactive) | 105% (inactive) | 102% (inactive) | 96.3% (inactive) | 98.9% (inactive) | 101% (inactive) | 95.4% (inactive) | 108% (inactive) | 103% (inactive) | 112% (inactive) | 97.6% (inactive) |  | 103% (inactive) | 103% (inactive) | 93.2% (inactive) | 106% (inactive) | 106% (inactive) | 95% (inactive) |  |
| CC(O)Cc1c[nH]c(=O)[nH]c1=O (configuration not stated) | 97.8% (inactive) | 114% (inactive) | 120% (inactive) | 108% (inactive) | 126% (inactive) | 109% (inactive) | 106% (inactive) | 96.5% (inactive) | 122% (inactive) | 115% (inactive) | 106% (inactive) |  | 100% (inactive) | 123% (inactive) | 97.9% (inactive) | 99.6% (inactive) | 87.8% (inactive) | 122% (inactive) | 101% (inactive) |  |
| Cn1cc(-c2csc(-c3cn(C)c4ccccc34)n2)c2cnccc21 | -35.9% (active) |  | 104% (inactive) | 52.2% (inactive) | 54.8% (inactive) | -76.2% (active) | 61.4% (inactive) | -87.5% (active) | -92.9% (active) | 107% (inactive) | 16.8% (inactive) | 67.8% (inactive) | -48.1% (active) | 66.7% (inactive) |  | -6.15% (active) | 85.2% (inactive) | 0.781% (active) | 5.42% (active) | -48.7% (active) |
| C[N+]1=C(/C=C/c2ccccc2Cl)C(C)(C)c2ccccc21 | 101% (inactive) |  | 95.5% (inactive) | 107% (inactive) | 83.5% (inactive) | 92.2% (inactive) | 91.9% (inactive) | 85.5% (inactive) | 103% (inactive) | 109% (inactive) | 96.9% (inactive) | 103% (inactive) | 71.5% (inactive) | 114% (inactive) | 110% (inactive) | 89% (inactive) | 87.1% (inactive) | 47.1% (inactive) | 70.3% (inactive) | 84.2% (inactive) |
| O=C(Nc1ncc(Cc2ccccc2)s1)c1sc2ccccc2c1Cl | 26.5% (inactive) |  | -1.11% (active) | 52.6% (inactive) | 27% (inactive) | 3.74% (active) | 12.1% (inactive) | 46.9% (inactive) | 59.4% (inactive) | 20.8% (inactive) | 30.2% (inactive) | 39.5% (inactive) | 39% (inactive) | 38.8% (inactive) | 39.8% (inactive) | 29.5% (inactive) | 15.1% (inactive) | 18.8% (inactive) | 31.4% (inactive) | 21.4% (inactive) |
